Here are results for 31 sequences from paper PMC4081663, “Single-Nucleotide Mutation Matrix of NF-κB”.

For the experiment, the target named is NF-kB p50 homodimer (Homo sapiens, UniProt P19838 1-433). Kind of experiment: bimolecular dsDNA microarray; Bimolecular dsDNA microarray on aldehyde glass; probes annealed in 10 mM Tris-HCl pH 8.0, 100 mM NaCl, 1 mM EDTA; binding buffer and temperature as in ref 16, not stated; high values mean tight binding. The following applies: protein: commercial; tags: Cy3-labeled for microarray; chain copies: 2; label: 5' amino linker to the slide; dsDNA, one strand shown.
NF-kB p50 homodimer, sequence (P19838 1-433): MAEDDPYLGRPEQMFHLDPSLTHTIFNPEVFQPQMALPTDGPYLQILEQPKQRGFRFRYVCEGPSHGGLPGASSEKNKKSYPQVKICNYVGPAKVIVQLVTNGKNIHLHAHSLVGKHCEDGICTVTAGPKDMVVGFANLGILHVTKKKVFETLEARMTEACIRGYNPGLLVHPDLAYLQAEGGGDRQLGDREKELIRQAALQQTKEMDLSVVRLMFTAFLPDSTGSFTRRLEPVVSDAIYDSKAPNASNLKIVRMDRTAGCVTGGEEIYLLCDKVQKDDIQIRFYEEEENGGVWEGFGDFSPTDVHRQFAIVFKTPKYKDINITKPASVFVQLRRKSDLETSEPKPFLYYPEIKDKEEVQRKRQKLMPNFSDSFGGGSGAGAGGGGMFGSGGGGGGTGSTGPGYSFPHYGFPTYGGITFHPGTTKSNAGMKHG
The sequence GGGACTTTCC showed a binding signal of 52.8 a.u. To GGGACATTCC belongs 26.5 a.u. In the case of GGGACTTTCT it was 20.2 a.u. In turn, GGGATTTTCC gave a binding signal of 58.5 a.u. To GGTACTTTCC belongs 46.1 a.u; to GGGACCTTCC, 19.8 a.u; to GAGACTTTCC, 16.7 a.u. AGGACTTTCC came in with a binding signal of 21.1 a.u. GGGACTTTTC gave a binding signal of 29.6 a.u. Sequence GGGAATTTCC yielded a binding signal of 57.5 a.u. GGCACTTTCC: the binding signal is 19.2 a.u. Consider GGGCCTTTCC, for which the binding signal was found to be 20.5 a.u. As to GGGACTGTCC, the binding signal worked out at 32.4 a.u. To GGGAGTTTCC belongs 55.8 a.u; to GGAACTTTCC, 31.4 a.u.

With GGGGCTTTCC, the binding signal worked out at 49.7 a.u. As for GGGACTTTCG, the binding signal came to 24.6 a.u. To GGGACTATCC belongs 20 a.u; to GGGACTCTCC, 24.8 a.u. In the case of GGGACTTTGC it was 22.9 a.u; in that of GGGACGTTCC, 25 a.u; in that of GTGACTTTCC, 20.4 a.u.

GGGACTTACC showed a binding signal of 25.4 a.u. On to GCGACTTTCC, for which the binding signal stood at 12.5 a.u.

GGGACTTGCC yielded a binding signal of 18.8 a.u.

GGGTCTTTCC: the binding signal was 28.6 a.u. In the case of GGGACTTCCC it was 60.9 a.u; in that of GGGACTTTCA, 24.7 a.u; in that of CGGACTTTCC, 19.8 a.u.

As for TGGACTTTCC, the binding signal amounted to 22.8 a.u. The sequence GGGACTTTAC returned a binding signal of 38.1 a.u.
